In PubChem BioAssay (NCI):
Compounds without any hit were thinned out: in the full panel of roughly 83,000, 20% have a hit.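 Plates (96-well) were seeded with cells, treated with compound at one concentration, and incubated for 48 hours before percent growth was determined.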 Unmarked numbers belong to inactive results. Active and inactive are the calls of the source. How the source made its calls: active means growth percent below 10; inactive means the rest.

test system: SW-620 colon; assay: NCI-60 one-dose screen, 48 h (100 = growth as untreated, 0 = no growth, -100 = all killed); conditions: 10 µM unless noted

| Compound | growth |
| --- | --- |
| Cc1ccc(C(=O)Nc2ccc(-n3ccnc3)c(C(F)(F)F)c2)cc1C#Cc1cnc2cccnn12 | 31.2% |
| N/C(=N\c1nc2ccccc2s1)NC(=O)Nc1ccccc1F | 43% |
| Cc1nc2sccn2c1-c1nnc(SCC(C)C)o1 | 97.6% |
| O=[N+]([O-])c1cccc(-c2nnc3c(/C=C/c4ccc(F)cc4)nc4ccccc4n23)c1 | 96.1% |
| C=CC(=O)N1CCN(c2ccc3nc4c(nc3c2C(F)(F)F)C(=O)c2ncccc2C4=O)CC1 | 4.1% (active) |
| CN1CCN(CCS(=O)(=O)Nc2cc(-c3ccc4ncnc(Nc5ccc(F)c(Cl)c5)c4c3)cnc2Cl)CC1 | 36.2% |
| COc1ccc(N=Nc2c(N)nn3c(-c4ccc(F)cc4)ccnc23)cc1 | 44.5% |
| O=C(N/N=C/c1c[nH]c2ccccc12)Nc1ccc(F)c(Cl)c1 | 41.3% |
| N#CCc1nnc(NC(=O)c2ccc(-n3c(=O)[nH]c4ccccc4c3=O)cc2)s1 | 104% |
| CCOc1ccc(-c2cc(-c3cc(C(C)C)c(O)cc3C)nn2-c2ccc(S(N)(=O)=O)cc2)cc1 | 33.3% |
| CN1CCN(c2ccc3c4c(cccc24)C(=O)N(c2cccc(-c4nn(-c5ccccc5)cc4-c4nc5ccccc5s4)c2)C3=O)CC1 | 93% |
| O=C(Cn1c(-c2ccccc2)nc2ccccc21)N=Nc1c(O)[nH]c2ccc(Cl)cc12 | 23% |
| CCc1ccc(SC2c3cc(OC)ccc3Oc3nc(N)c(C#N)c(N)c32)cc1 (stereo unspecified) | -42.9% (active) |
| CN(C)C(=O)c1cc(-c2ccc3ncnc(N4CCc5cc(F)c(Cl)cc54)c3c2)cnc1N | -51.8% (active) |
| CN1C(=O)C2(C(C#N)=C(c3ccc(Cl)cc3)Nc3c2c(-c2ccccc2)nn3-c2ccccc2)c2ccccc21 (stereo unspecified) | 106% |
| Cc1ccc2c(c1)/C(=C/C(=O)c1cc3ccccc3oc1=O)C(=O)N2 | -94.7% (active) |
| N#CC1=C(c2cccs2)Nc2c(c(-c3ccccc3)nn2-c2ccccc2)C12C(=O)Nc1ccc(Cl)cc12 (stereo unspecified) | 21.3% |
| O=C(NC(=S)N1CCN(c2ncnc3c2cnn3-c2ccccc2)CC1)c1ccc(Br)cc1 | 81.7% |
| Nc1nnc(-c2cncc(Br)c2)c(-c2c[nH]c3ccc(Cl)cc23)n1 | 82.8% |

| Compound | growth |
| --- | --- |
| COc1ccc(C2=NN(C(=O)[C@H]3[C@@H](c4ccco4)c4sc(=O)[nH]c4S[C@@H]3C)C(c3ccc4ccccc4c3)C2)cc1 (stereo partly specified) | 24.9% |
| CCOc1ccc2[nH]c(=O)c(C(c3nnnn3CC3CCCO3)N3CCN(Cc4ccccc4)CC3)cc2c1 (stereo unspecified) | 98.8% |
| FC(F)(F)c1cc2c(Cl)ncnc2n1CCC1CCOCC1 | 35% |
| COc1cc(/C=C/C(=O)c2cnn(-c3cc(=O)[nH]c4ccc(C)cc34)c2C)cc(OC)c1OC | -57.6% (active) |
| O=C(N/N=C/c1c[nH]c2ccccc12)Nc1ccccc1Cl | 26.1% |
| Nc1nn2c(-c3cc4ccccc4oc3=O)ccnc2c1N=Nc1ccccc1 | 93% |
| Cc1ccc(C(=O)Nc2cc(-c3ccncc3)cc(C(F)(F)F)c2)cc1C#Cc1cnc2cccnn12 | 30.7% |
| COc1ccc(C(=O)/C=C/c2ccc3c(c2)OCCO3)cc1S(N)(=O)=O | 32.3% |
| FC(F)(F)c1cc2c(Cl)ncnc2n1CCN1CCCCC1 | 34% |
| COc1ccc2[nH]cc(-c3cc4nc(-c5cn(C)c6ncccc56)cc(N)n4n3)c2c1 | -53.3% (active) |
| Nc1nc(-c2ccccc2)c(N=Nc2ccc(Cl)cc2Cl)s1 | -59.7% (active) |
| COc1ccc(NC(=O)Cn2c(/C=C/c3ccc([N+](=O)[O-])cc3)nc3ccccc3c2=O)cc1 | 70.5% |
| C[C@@H]1[C@H]2C[C@@H](C[C@H]1NCc1nc3ccccc3n1C1CCCCCC1)C2(C)C | 49.6% |
| COc1ccc(NC(=O)Cn2c(/C=C/c3cccc(Br)c3)nc3ccccc3c2=O)cc1 | 32.2% |
| Cc1ccc(-c2cc(C(=O)N=Nc3c(O)[nH]c4ccc(F)cc34)c3ccccc3n2)cc1 | 19.4% |
| CCOC(=O)c1ccc(NC(=S)NC(=O)c2ccc(NC(=O)C(C)C)cc2OC)cc1 | 62.6% |
| CCCSc1nnc(-c2c(C)nc3sccn23)o1 | 104% |
| Cc1ccc(N=Nc2c(N)nn3c(-c4cc5ccccc5oc4=O)ccnc23)cc1 | 30.7% |
| O=C(N/N=C/c1ccc(Cl)o1)c1[nH]c2ccc(Br)cc2c1-c1ccccc1 | -29.6% (active) |

test system: MCF7 breast; assay: as above; conditions: 10 µM unless noted

| Compound | growth |
| --- | --- |
| Cc1ccc(C(=O)Nc2ccc(-n3ccnc3)c(C(F)(F)F)c2)cc1C#Cc1cnc2cccnn12 | 25.1% |
| N/C(=N\c1nc2ccccc2s1)NC(=O)Nc1ccccc1F | 20.1% |
| Cc1nc2sccn2c1-c1nnc(SCC(C)C)o1 | 37.5% |
| O=[N+]([O-])c1cccc(-c2nnc3c(/C=C/c4ccc(F)cc4)nc4ccccc4n23)c1 | 28.4% |
| C=CC(=O)N1CCN(c2ccc3nc4c(nc3c2C(F)(F)F)C(=O)c2ncccc2C4=O)CC1 | -66.8% (active) |
| CN1CCN(CCS(=O)(=O)Nc2cc(-c3ccc4ncnc(Nc5ccc(F)c(Cl)c5)c4c3)cnc2Cl)CC1 | 10.2% |
| COc1ccc(N=Nc2c(N)nn3c(-c4ccc(F)cc4)ccnc23)cc1 | 55.4% |
| O=C(N/N=C/c1c[nH]c2ccccc12)Nc1ccc(F)c(Cl)c1 | 9.25% (active) |
| N#CCc1nnc(NC(=O)c2ccc(-n3c(=O)[nH]c4ccccc4c3=O)cc2)s1 | 90.6% |
| CCOc1ccc(-c2cc(-c3cc(C(C)C)c(O)cc3C)nn2-c2ccc(S(N)(=O)=O)cc2)cc1 | 12% |
| CN1CCN(c2ccc3c4c(cccc24)C(=O)N(c2cccc(-c4nn(-c5ccccc5)cc4-c4nc5ccccc5s4)c2)C3=O)CC1 | 5.13% (active) |
| O=C(Cn1c(-c2ccccc2)nc2ccccc21)N=Nc1c(O)[nH]c2ccc(Cl)cc12 | 9.49% (active) |
| CCc1ccc(SC2c3cc(OC)ccc3Oc3nc(N)c(C#N)c(N)c32)cc1 (stereo unspecified) | -45.4% (active) |
| CN(C)C(=O)c1cc(-c2ccc3ncnc(N4CCc5cc(F)c(Cl)cc54)c3c2)cnc1N | -59.9% (active) |
| CN1C(=O)C2(C(C#N)=C(c3ccc(Cl)cc3)Nc3c2c(-c2ccccc2)nn3-c2ccccc2)c2ccccc21 (stereo unspecified) | 73.8% |
| Cc1ccc2c(c1)/C(=C/C(=O)c1cc3ccccc3oc1=O)C(=O)N2 | 55.9% |
| N#CC1=C(c2cccs2)Nc2c(c(-c3ccccc3)nn2-c2ccccc2)C12C(=O)Nc1ccc(Cl)cc12 (stereo unspecified) | 15.1% |
| O=C(NC(=S)N1CCN(c2ncnc3c2cnn3-c2ccccc2)CC1)c1ccc(Br)cc1 | 49.8% |
| Nc1nnc(-c2cncc(Br)c2)c(-c2c[nH]c3ccc(Cl)cc23)n1 | 75.1% |

| Compound | growth |
| --- | --- |
| COc1ccc(C2=NN(C(=O)[C@H]3[C@@H](c4ccco4)c4sc(=O)[nH]c4S[C@@H]3C)C(c3ccc4ccccc4c3)C2)cc1 (stereo partly specified) | 13.1% |
| CCOc1ccc2[nH]c(=O)c(C(c3nnnn3CC3CCCO3)N3CCN(Cc4ccccc4)CC3)cc2c1 (stereo unspecified) | 92.4% |
| FC(F)(F)c1cc2c(Cl)ncnc2n1CCC1CCOCC1 | 34.7% |
| COc1cc(/C=C/C(=O)c2cnn(-c3cc(=O)[nH]c4ccc(C)cc34)c2C)cc(OC)c1OC | -15.7% (active) |
| O=C(N/N=C/c1c[nH]c2ccccc12)Nc1ccccc1Cl | 1.71% (active) |
| Nc1nn2c(-c3cc4ccccc4oc3=O)ccnc2c1N=Nc1ccccc1 | 52.7% |
| Cc1ccc(C(=O)Nc2cc(-c3ccncc3)cc(C(F)(F)F)c2)cc1C#Cc1cnc2cccnn12 | 45.9% |
| COc1ccc(C(=O)/C=C/c2ccc3c(c2)OCCO3)cc1S(N)(=O)=O | 23.2% |
| FC(F)(F)c1cc2c(Cl)ncnc2n1CCN1CCCCC1 | 52.1% |
| COc1ccc2[nH]cc(-c3cc4nc(-c5cn(C)c6ncccc56)cc(N)n4n3)c2c1 | -24.8% (active) |
| Nc1nc(-c2ccccc2)c(N=Nc2ccc(Cl)cc2Cl)s1 | -28.9% (active) |
| COc1ccc(NC(=O)Cn2c(/C=C/c3ccc([N+](=O)[O-])cc3)nc3ccccc3c2=O)cc1 | 73.9% |
| C[C@@H]1[C@H]2C[C@@H](C[C@H]1NCc1nc3ccccc3n1C1CCCCCC1)C2(C)C | 28.1% |
| COc1ccc(NC(=O)Cn2c(/C=C/c3cccc(Br)c3)nc3ccccc3c2=O)cc1 | 34.2% |
| Cc1ccc(-c2cc(C(=O)N=Nc3c(O)[nH]c4ccc(F)cc34)c3ccccc3n2)cc1 | 18% |
| CCOC(=O)c1ccc(NC(=S)NC(=O)c2ccc(NC(=O)C(C)C)cc2OC)cc1 | 8.31% (active) |
| CCCSc1nnc(-c2c(C)nc3sccn23)o1 | 23% |
| Cc1ccc(N=Nc2c(N)nn3c(-c4cc5ccccc5oc4=O)ccnc23)cc1 | 26.6% |
| O=C(N/N=C/c1ccc(Cl)o1)c1[nH]c2ccc(Br)cc2c1-c1ccccc1 | 1.67% (active) |
